From PMC5700166 come the findings set out here.

Changes are numbered by the printed parent chain.

Test in all cases: protein-binding microarray (PBM); PBM: ~300 nM protein, 6 mM HEPES pH 7.8, 80 mM KCl, 0.5 mM EDTA, 0.5 mM EGTA, 6% glycerol, 35 ng/ul poly-dIdC, 1% milk, 1 h, room temperature; Ap Aiptasia and Nv Nematostella (sea anemones) / Co Capsaspora / Aq Amphimedon (sponge) / Dm Drosophila / Hu human; RHD is the Rel homology domain; high values mean tight binding
Holding throughout (details): dsDNA, one strand shown

Experiment [1] addresses T1, GST-Nv-NF-kB (Cys allele) (Nematostella vectensis, UniProt E5G601 2-411).
T1 sequence: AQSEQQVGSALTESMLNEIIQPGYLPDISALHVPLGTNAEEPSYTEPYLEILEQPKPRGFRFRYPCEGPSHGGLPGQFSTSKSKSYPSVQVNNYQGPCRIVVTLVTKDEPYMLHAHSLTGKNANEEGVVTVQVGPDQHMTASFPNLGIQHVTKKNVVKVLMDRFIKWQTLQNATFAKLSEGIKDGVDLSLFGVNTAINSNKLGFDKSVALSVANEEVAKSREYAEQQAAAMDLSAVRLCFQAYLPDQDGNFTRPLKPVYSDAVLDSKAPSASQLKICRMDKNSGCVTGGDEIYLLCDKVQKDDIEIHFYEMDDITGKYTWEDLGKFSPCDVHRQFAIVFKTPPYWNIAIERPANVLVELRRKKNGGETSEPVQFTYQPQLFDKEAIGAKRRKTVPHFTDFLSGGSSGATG

Experiment [2] deals with T2, GST-Nv-NF-kB (Ser allele) (Nematostella vectensis, UniProt A7UNT2 2-411).
T2 sequence: T1 sequence with Q21R, C66S, S207N, E215Q, V217A, E225K, A268E, D399E

A further experiment addresses T3, GST-Ap-NF-kB RHD (Exaiptasia pallida (Aiptasia), UniProt A0A913YAJ5 2-422).
T3 sequence: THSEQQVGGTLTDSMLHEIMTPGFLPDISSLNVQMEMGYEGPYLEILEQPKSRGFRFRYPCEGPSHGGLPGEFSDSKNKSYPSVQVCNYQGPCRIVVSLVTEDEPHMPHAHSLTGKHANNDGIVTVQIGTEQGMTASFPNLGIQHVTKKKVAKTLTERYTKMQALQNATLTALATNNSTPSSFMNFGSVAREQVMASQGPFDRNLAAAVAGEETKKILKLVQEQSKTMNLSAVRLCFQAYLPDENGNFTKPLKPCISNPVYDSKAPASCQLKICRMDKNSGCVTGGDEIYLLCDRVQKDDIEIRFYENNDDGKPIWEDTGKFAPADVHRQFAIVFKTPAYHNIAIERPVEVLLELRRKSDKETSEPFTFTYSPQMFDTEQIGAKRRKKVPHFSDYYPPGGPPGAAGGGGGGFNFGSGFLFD

The target in the next experiment is T4, GST-Co-NF-kB (Capsaspora owczarzaki, UniProt F1ARL5 200-546).
T4 sequence: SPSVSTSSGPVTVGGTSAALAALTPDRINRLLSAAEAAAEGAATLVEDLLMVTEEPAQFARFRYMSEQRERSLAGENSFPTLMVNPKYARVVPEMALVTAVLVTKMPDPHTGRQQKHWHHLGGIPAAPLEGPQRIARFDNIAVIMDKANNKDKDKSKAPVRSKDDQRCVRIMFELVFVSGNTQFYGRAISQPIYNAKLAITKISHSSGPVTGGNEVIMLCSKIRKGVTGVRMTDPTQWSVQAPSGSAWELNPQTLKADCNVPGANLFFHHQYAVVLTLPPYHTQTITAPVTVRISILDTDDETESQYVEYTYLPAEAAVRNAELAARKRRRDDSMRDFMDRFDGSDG

A further experiment concerns the target T5, GST-Dm-Relish (Drosophila melanogaster, UniProt Q94527 99-473).
T5 sequence: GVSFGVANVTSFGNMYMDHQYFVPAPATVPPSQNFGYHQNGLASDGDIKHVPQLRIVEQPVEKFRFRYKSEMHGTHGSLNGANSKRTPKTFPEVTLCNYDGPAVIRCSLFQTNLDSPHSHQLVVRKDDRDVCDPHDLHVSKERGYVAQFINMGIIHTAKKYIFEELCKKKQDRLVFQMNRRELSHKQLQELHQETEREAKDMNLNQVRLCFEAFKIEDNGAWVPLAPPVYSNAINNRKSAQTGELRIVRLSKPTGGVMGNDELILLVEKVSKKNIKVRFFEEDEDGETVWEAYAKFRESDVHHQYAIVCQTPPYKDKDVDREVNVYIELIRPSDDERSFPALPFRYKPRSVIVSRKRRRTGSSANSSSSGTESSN

Take “CCGATTAACATCAAGAACCTTCTTGATGTTAATCGGGTCTTGATTCGCTTGACGCTGCTG”: the binding signal in experiment [1] was 1.02 z-score.

In experiment [2], “CCGATTAACATCAGTACCTCGTATGATGTTAATCGGGTCTTGATTCGCTTGACGCTGCTG” yielded a binding signal of 1.04 z-score.

Turning to “CCGATTAACATCAATCAGCGGGGTGATGTTAATCGGGTCTTGATTCGCTTGACGCTGCTG”, the results for the binding signal with GST-Ap-NF-kB RHD and with GST-Co-NF-kB were 1.21 z-score and 2.43 z-score, respectively.

Consider “CCGATTAACATCAACCCCCCCCCTGATGTTAATCGGGTCTTGATTCGCTTGACGCTGCTG”, for which the binding signal turned out to be 5.71 z-score with GST-Ap-NF-kB RHD, 4.2 z-score in experiment [2], 5.49 z-score with GST-Co-NF-kB and 5.26 z-score with GST-Dm-Relish.

Take “CCGATTAACATCAAGGGGGGGGATGATGTTAATCGGGTCTTGATTCGCTTGACGCTGCTG”: the binding signal amounted to 7.71 z-score with GST-Ap-NF-kB RHD, 7.64 z-score with GST-Co-NF-kB and 5.31 z-score with GST-Dm-Relish.

Consider “CCGATTAACATCAATTTTTGCCCTGATGTTAATCGGGTCTTGATTCGCTTGACGCTGCTG”, for which the binding signal with GST-Co-NF-kB was 1.72 z-score.

In turn, “CCGATTAACATCAAAGAGGAGTCTGATGTTAATCGGGTCTTGATTCGCTTGACGCTGCTG” displayed a binding signal in experiment [1] of 1.23 z-score.

With “CCGATTAACATCAAGTACCAGGGTGATGTTAATCGGGTCTTGATTCGCTTGACGCTGCTG”, in the experiment with GST-Ap-NF-kB RHD, the binding signal amounted to 1.05 z-score.

“CCGATTAACATCAAGAGAGAAAGTGATGTTAATCGGGTCTTGATTCGCTTGACGCTGCTG” had a binding signal in the experiment with GST-Co-NF-kB of 1.16 z-score.

On to “CCGATTAACATCACCCGGCGCAGTGATGTTAATCGGGTCTTGATTCGCTTGACGCTGCTG”, for which the binding signal with GST-Ap-NF-kB RHD is 1.17 z-score; with GST-Co-NF-kB, 2.3 z-score.

The sequence “CCGATTAACATCAAGGGTGGAAATGATGTTAATCGGGTCTTGATTCGCTTGACGCTGCTG” had a binding signal with GST-Co-NF-kB of 1.66 z-score.

For “CCGATTAACATCACCCCATCTCGTGATGTTAATCGGGTCTTGATTCGCTTGACGCTGCTG”, the figures for the binding signal in the experiment with GST-Ap-NF-kB RHD, in the experiment with GST-Co-NF-kB and in the experiment with GST-Dm-Relish were 1.2 z-score, 2.11 z-score and 1.42 z-score, respectively.

For the sequence “CCGATTAACATCAAGGGGGGATATGATGTTAATCGGGTCTTGATTCGCTTGACGCTGCTG”, the binding signal worked out at 5.79 z-score with GST-Ap-NF-kB RHD, 4.88 z-score in experiment [1], 6.15 z-score in the experiment with GST-Co-NF-kB and 4.29 z-score in the experiment with GST-Dm-Relish.

Turning to “CCGATTAACATCAGATAGGTACTTGATGTTAATCGGGTCTTGATTCGCTTGACGCTGCTG”, in experiment [2], the binding signal worked out at 2.46 z-score.

In experiment [2], “CCGATTAACATCAGGTAATATATTGATGTTAATCGGGTCTTGATTCGCTTGACGCTGCTG” registered a binding signal of 2.14 z-score.

With “CCGATTAACATCAACCCCAGCTCTGATGTTAATCGGGTCTTGATTCGCTTGACGCTGCTG”, the binding signal in the experiment with GST-Ap-NF-kB RHD came to 1.01 z-score; in experiment [1], 1.21 z-score; in the experiment with GST-Co-NF-kB, 1.8 z-score; in the experiment with GST-Dm-Relish it was 1.14 z-score.

Turning to “CCGATTAACATCACTACCCCGGATGATGTTAATCGGGTCTTGATTCGCTTGACGCTGCTG”, the binding signal amounted to 1.88 z-score in the experiment with GST-Ap-NF-kB RHD and 3.19 z-score with GST-Co-NF-kB.

With “CCGATTAACATCACCCCCCCCCATGATGTTAATCGGGTCTTGATTCGCTTGACGCTGCTG”, the binding signal in the experiment with GST-Ap-NF-kB RHD worked out at 4.92 z-score; in experiment [2], 3.7 z-score; with GST-Co-NF-kB, 7.08 z-score; with GST-Dm-Relish, 5.37 z-score.

“CCGATTAACATCAGGGCAAAAAATGATGTTAATCGGGTCTTGATTCGCTTGACGCTGCTG” came in with a binding signal with GST-Co-NF-kB of 1.84 z-score.

Turning to “CCGATTAACATCAGCATTCCCAATGATGTTAATCGGGTCTTGATTCGCTTGACGCTGCTG”, the binding signal in experiment [1] worked out at 1.29 z-score; with GST-Co-NF-kB, 1.08 z-score.

In experiment [2], “CCGATTAACATCACACTGTTCAGTGATGTTAATCGGGTCTTGATTCGCTTGACGCTGCTG” displayed a binding signal of 1.06 z-score.

In the case of “CCGATTAACATCACTAGGCGGGATGATGTTAATCGGGTCTTGATTCGCTTGACGCTGCTG”, the binding signal was found to be 1.56 z-score with GST-Ap-NF-kB RHD and 1.92 z-score in the experiment with GST-Co-NF-kB.

In the case of “CCGATTAACATCAATTTGGGAAATGATGTTAATCGGGTCTTGATTCGCTTGACGCTGCTG”, the binding signal in experiment [1] came out at 2.58 z-score; with GST-Co-NF-kB, 1.92 z-score.
